Screening results (PubChem BioAssay)
GPT2 inh: inhibitors of human GPT2 alanine aminotransferase | Recombinant GPT2, coupled pyruvate oxidase/HRP Amplex Red fluorescence | Potency, µM (highest dose often 57.7 µM), most hits filed as inhibitors | 100,000 tested, 0.25% active | AID 1671188 | Q8TD30; note: nearly all actives have a fitted effect of over 60% in size
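Fluorescence read-out: pyruvate from GPT2 turnover coupled to pyruvate oxidase, HRP and Amplex Red (0.2mM ThPP, 0.2U/mL PO and HRP, 50uM Amplex final). Substrates 250uM a-KG, 2mM L-alanine; enzyme 10ng/uL; 30 min RT.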
3T3 cytotox: kills NIH 3T3 cells. NIH 3T3 viability, CellTiter-Glo ATP luminescence, 48-72 h. Potency, µM (titrated, usually from 96.7 µM), usual class: inhibitors. 94,000 tested, 4.3% active. AID 1345082; note: nearly all actives have a fitted effect of over 55% in size
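NIH 3T3 cells at 400 cells/well received 23 nL of compound by pintool and were incubated 48 or 72 h at 37 °C. Viability was read as ATP-coupled CellTiter-Glo luminescence.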
hNpr1 antagonist: blocks ANP-stimulated signaling of human Npr1 receptor | HEK293 hNpr1 GloSensor cGMP, ANP-stimulated luminescence | Potency, µM (highest dose often 46.3 µM), hits mostly inhibitors | AID 1347048 | 76,000 tested, 1.6% active; calls by dose curve; note: nearly all actives have a fitted effect of over 60% in size
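HEK293 cells stably expressing human Npr1 and cGMP GloSensor pGS-40F, loaded 2 h with 2% GloSensor reagent, given compound 30 min at room temperature. Luminescence read before and 20 min after 0.1 nM hNppA.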
HEK293 tox: cytotoxic compounds in HEK 293 cells. HEK 293 viability, ATP luminescence (CellTiter-Glo), 48-72 h. Potency, µM (highest dose often 115 µM), usual class: inhibitors. 94,000 tested, 6.6% active; note: nearly all actives have a fitted effect of over 60% in size
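Viability of HEK 293 cells, plated at 250 cells/well, was judged by cellular ATP after compound treatment for 48 or 72 hr. Luminescence was imaged 10 min after CellTiter-Glo addition at room temperature.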
Luciferase inh: blocks purified firefly luciferase enzyme activity; purified P. pyralis luciferase, luminescence, biochemical; 76,000 tested, 2.5% active; AID 1347043; Potency, µM (titrated, usually from 115 µM), hits mostly inhibitors; note: nearly all actives have a fitted effect of over 65% in size
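Cell-free enzyme assay, 10nM P. pyralis luciferase, luciferin and ATP each at 10uM. Inhibition profiled over a 6-point titration, read as luminescence.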
NPR1 antag cnf: hNpr1 antagonism, confirmation assay; shares compounds with hNpr1 antagonist; 1,400 tested, 76% active; HEK293 hNpr1 cGMP GloSensor luminescence, ANP-stimulated; AID 1347044; Potency, µM (series often up to 57.6 µM), most hits filed as inhibitors; calls by dose curve; note: nearly all actives have a fitted effect of over 70% in size
NPR2 antag: selectivity test of Npr1 antagonists against human Npr2; shares compounds with hNpr1 antagonist; HEK293 hNpr2 GloSensor cGMP luminescence, CNP-stimulated; Potency, µM (doses to about 57.6 µM), most hits filed as inhibitors; 1,400 tested, 67% active; calls by dose curve; note: nearly all actives have a fitted effect of over 70% in size
FLuc counter: FLuc enzyme inhibition, Npr1 counter-screen | purified FLuc enzyme, luminescence, Km substrate | AID 1347047 | shares compounds with hNpr1 antagonist | 1,400 tested, 0.7% active | Potency, µM (series often up to 57.6 µM), actives largely listed as inhibitors
GloSensor ctrl: control cell line activity, Npr1 antagonist counter-screen. shares compounds with hNpr1 antagonist. HEK293 GloSensor cGMP, SNP-stimulated, luminescence. Potency, µM (series often up to 57.6 µM), usual class: inhibitors. 1,400 tested, 69% active. AID 1347051; calls by dose curve; note: nearly all actives have a fitted effect of over 70% in size
Hits are given with their value; – = inactive; ? = inconclusive; · = no result given. Most compounds without a hit are left out; they make up all but 10% or so of the library. Unless noted, calls come from the whole dose curve; as a rule, active = well fitted curve in the direction sought with a large enough effect; inconclusive = small, poorly fitted or top-dose-only effect, or another doubt; inactive = no such curve, though single readings can be large; an effect the other way counts as inactive or inconclusive.

SMILES	GPT2 inh	3T3 cytotox	hNpr1 antagonist	HEK293 tox	Luciferase inh	NPR1 antag cnf	NPR2 antag	FLuc counter	GloSensor ctrl
c1ccc(C2(c3nc(C4CCOC4)no3)CCCCC2)cc1 (stereo not given)	–	?	–	?	–	·	·	·	·
O=C(Nc1ccccc1)N1CCCC(C(=O)N2CCC(N3CCOC3=O)CC2)C1 (stereo not given)	–	–	·	–	·	·	·	·	·
CCOCCNC(=O)c1ccc(-c2ccc(OC)nn2)cc1	·	?	·	–	·	·	·	·	·
O=C(c1ccccc1F)N1CCC(C(=O)N2CCC(N3CCOCC3=O)CC2)CC1	–	–	·	–	·	·	·	·	·
COc1ccc(C(=O)N2CCC3(CC2)NC(=O)N(Cc2ccc(F)cc2)C3=O)cc1F	–	?	13µM	?	–	19µM	22µM	–	22µM
O=C(Nc1cccc2ccccc12)O[C@@H]1CO[C@H]2[C@@H]1OC[C@@H]2Nc1nccc(-c2cccc(F)c2)n1	–	?	–	39.8µM	–	?	?	–	–
CNC(=O)N1CCC(C2CCN(C(=O)c3nn(C)c4ccccc34)C2)CC1 (stereo not given)	–	–	·	–	·	·	·	·	·
O=C(CCC1CCCC1)N1CCC2(CC1)CC(N(C(=O)c1ccccc1)C1CC1)CCO2 (stereo not given)	–	?	?	?	–	?	–	–	?
CCc1nc2c(c(-c3ccc(O)cc3)n1)CN(Cc1ccc(C(F)(F)F)cc1)CC2	–	?	–	?	–	·	·	·	·
c1ccc(-n2cc(CN3CCC(Oc4ccncc4)CC3)nn2)cc1	–	?	?	?	–	?	?	–	?
Cc1cc(C(=O)NC(C)c2cnc(N3CCCCCCC3)nc2C)n[nH]1 (stereo not given)	–	?	10µM	?	–	22µM	24µM	–	22µM
COc1ccccc1Nc1ccnc(N2CCC(C(=O)NCc3ccccc3)CC2)n1	–	?	·	?	·	·	·	·	·
COc1cc(OC)cc(C(=O)N2CCC3(C2)NC(=O)N(Cc2ccc(Cl)cc2)C3=O)c1 (stereo not given)	–	?	–	?	–	·	·	·	·
Cc1nn2c(c1-c1ccccc1[S+](C)(=O)[O-])N(CCC(C)C)CCC2	–	?	11µM	?	–	3.1µM	8.9µM	–	3.1µM
COc1ccc(-c2noc(CC3CCN(C(=O)c4ccc(OC)nc4OC)CC3)n2)cc1	–	?	3.98µM	20µM	–	5.44µM	8.62µM	–	6.11µM
CC(=O)Nc1ccc(S(=O)(=O)N[C@H]2CO[C@H]3[C@@H]2OC[C@H]3OC(=O)Nc2cccc3ccccc23)cc1	–	?	–	–	–	–	–	–	–
OC1CC(c2cc(N3CCC(CCn4cccn4)CC3)ncn2)C1 (stereo not given)	–	?	7.94µM	?	–	13.7µM	12.2µM	–	9.68µM
O=C(c1ccc2c(c1)OCO2)N1CCCN(c2cc(-c3ccc(Br)cc3)[nH]n2)CC1	?	?	18µM	?	–	24µM	24µM	–	31µM
O=C(c1ccc2c(c1)OCO2)N1CCN(c2cc(-c3ccc(Cl)cc3)[nH]n2)CC1	–	?	?	?	–	24µM	?	–	24µM
Cc1cnc(-c2ccccc2)n1CC1CCN(C(=O)C(C)c2ccccc2)CC1 (stereo not given)	–	–	–	?	–	·	·	·	·
COc1ccc(C(=O)N2CCC3(CC2)CC(Cc2nc(-c4cnccn4)no2)CCO3)c(OC)n1 (stereo not given)	–	–	–	–	–	·	·	·	·
O=C(NCc1ccncc1)[C@@H]1C[C@@H](c2ccc(F)cc2)N(Cc2ccccc2)C1	–	–	–	?	–	·	·	·	·
CN(C)C(=O)N1CCC2(CC1)CC(=O)N(c1ccccc1)c1ccccc1O2	–	–	–	–	–	·	·	·	·
COc1ccc(C(=O)Nc2ccc(-c3noc([C@@H]4CCCN4CC4CCCCC4)n3)cn2)cc1	–	?	10µM	45µM	–	6.9µM	12µM	–	12µM
COC(=O)c1cccc(NC(=S)N[C@@H]2C=C[C@@H](c3c(C)nn(-c4ccc(F)cc4)c3C)C2)c1	–	?	?	31.6µM	–	21.7µM	?	–	21.7µM
SMILES	GPT2 inh	3T3 cytotox	hNpr1 antagonist	HEK293 tox	Luciferase inh	NPR1 antag cnf	NPR2 antag	FLuc counter	GloSensor ctrl
Cc1cnc(Nc2ccc(OCCN3CCCC3)cc2)nc1Nc1cccc(S(=O)(=O)NC(C)(C)C)c1	–	·	·	·	·	·	·	·	·
Cc1ccccc1C(=O)N1CCC(Cc2nc(-c3ccccc3)no2)CC1	–	?	8.91µM	?	–	10.9µM	17.2µM	–	10.9µM
Cc1ccc(C(=O)N2CCC(n3cc(-c4nc(C5CC5)no4)nn3)C2)s1 (stereo not given)	–	–	16µM	?	–	24µM	24µM	–	14µM
COc1ccc(C(=O)N2CCN(c3cc(-c4ccc(Cl)cc4)[nH]n3)CC2)cc1	–	7.1µM	8.9µM	35µM	–	15µM	17µM	–	11µM
COc1cc(-c2cc(C)c3c(OC)ccc(OC)c3n2)cc2c1OCCNC2	–	20µM	?	?	–	?	?	–	–
COc1ccc(C(=O)N2CCN(S(=O)(=O)c3ccc(F)cc3)C[C@@H]2C(=O)N[C@H]2CCCNC2=O)cc1	?	–	–	–	–	·	·	·	·
COc1ccc(C2(C(=O)NCc3cccc(N)c3)CCOCC2)cc1	·	–	·	–	·	·	·	·	·
CC1(C)[C@H](Cc2cc(-c3ccc(F)cc3)on2)C[C@@H]1NS(C)(=O)=O	–	?	?	71µM	?	40µM	40µM	–	35µM
Cc1cccc(-c2nc3cc4c(cc3cc2CN2CCC[C@H]2C(N)=O)OCO4)c1	–	?	–	?	–	·	·	·	·
O=C(N1CCC(c2ccccc2)CC1)C1(c2ccc(Cl)cc2)CCOCC1	–	?	·	?	·	?	?	–	–
COc1ccc(C(=O)Nc2ccc(-c3noc([C@@H]4CCCN4Cc4ccc(C(F)(F)F)cc4)n3)cn2)cc1	–	?	11µM	?	–	11µM	14µM	–	9.7µM
COc1cccc(C(=O)N2CCN(c3cc(-c4ccc(Cl)cc4)[nH]n3)CC2)c1OC	–	?	11µM	?	–	22µM	22µM	–	17µM
O=C(c1ccccc1)N1CCCC(C(=O)N2CCC(N3Cc4cccn4C3=O)CC2)C1 (stereo not given)	–	–	·	–	·	·	·	·	·
COc1ccccc1-c1cccc(C(=O)N2CCC[C@H]2C(=O)NCc2ccc(F)cc2)c1	–	?	·	?	·	·	·	·	·
